Screening results deposited in PubChem BioAssay by several laboratories.
Shown are actives, neighbours in structure and some others; about 2.8% of the full set was active somewhere.
SENP8 block-1: inhibitors of human SENP8 protease; recombinant SENP8, Nedd8 substrate fluorescence; inhibition, % at 20 µM; 360,000 compounds, 0.64% hits; AID 602440; in the data active = inhibition mostly above about 40%, no sharp cut-off; inactive = mostly below about 27%
Target sequence (Q96LD8 whole entry, looked up): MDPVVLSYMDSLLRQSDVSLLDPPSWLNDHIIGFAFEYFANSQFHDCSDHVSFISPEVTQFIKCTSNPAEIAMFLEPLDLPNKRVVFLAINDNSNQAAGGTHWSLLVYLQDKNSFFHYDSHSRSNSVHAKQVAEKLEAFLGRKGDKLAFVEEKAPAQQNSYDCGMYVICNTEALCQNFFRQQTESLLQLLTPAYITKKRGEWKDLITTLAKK
SENP8 block-2: blocks the human protease SENP8; Q96LD8; purified SENP8, Z-RLRGG-aminoluciferin cleavage, luminescence; inhibition, % at 10 µM; 330,000 compounds, 1.2% hits; in the data active = inhibition above about 50%
Platelet DG rel: platelet dense granule release activity; AID 1663; inhibition, %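 (compounds screened at 7.5 µM in platelet-rich plasma)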; human platelet-rich plasma, SFLLRN dense granule ATP release, luminescence; 300,000 compounds, 0.22% hits;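 active = mean replicate score, as percent of positive control, at or above 50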
HSP90 refold inh: blocks HSP90-mediated luciferase refolding in reticulocyte lysate; Rabbit reticulocyte lysate, luciferase refolding luminescence, 3 h; inhibition, % at 5.6 µM; 290,000 compounds, 0.91% hits;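 active = inhibition above the screen-wide mean plus 3 SD, computed separately per campaign, cut at about 16% in these data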;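 note: 0% = DMSO wells and 100% = 60 µM geldanamycin wells; inhibitors lower the luminescence because luciferase stays unfolded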
SENP6 inh: SENP6 protease inhibition | Recombinant SENP6 catalytic domain, aminoluciferin luminescence | inhibition, % at 10 µM | 330,000 compounds, 1.8% hits | AID 2599;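 active = inhibition above about 50% at the single tested dose, limit read from the data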;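 note: plate controls were DMSO wells with enzyme for no effect and DMSO wells lacking enzyme for full effect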
SENP7 inh: inhibitors of human SENP7 protease | Q9BQF6 | recombinant SENP7, Z-RLRGG-aminoluciferin luminescence, 40 min | inhibition, % at 5 µM | 330,000 compounds, 1.5% hits | AID 434973;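 active = inhibition above about 50% at the single test dose, limit read from the data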;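 note: plate controls were DMSO with enzyme for no effect and no enzyme buffer wells for full effect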
SENP8 conf: human SENP8 inhibition, confirmed; 6,200 compounds, 40% hits; Recombinant SENP8, Z-RLRGG-aminoluciferin luminescence, 60 min; shares compounds with SENP7 inh; inhibition, % at 12.5 µM;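 active = mean inhibition across replicates above about 50%, limit read from the data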
SENP6 confirm: human SENP6 inhibition, confirmed | shares compounds with SENP7 inh | inhibition, % at 12.5 µM | 6,200 compounds, 58% hits | recombinant SENP6, Z-RLRGG-aminoluciferin luminescence | AID 488915
SENP7 conf: human SENP7 inhibition, confirmed; recombinant SENP7, Z-RLRGG-aminoluciferin luminescence, 40 min; 6,200 compounds, 69% hits; shares compounds with SENP7 inh; inhibition, % at 12.5 µM
Casp3 SENP sel: inhibits human caspase-3 in SENP selectivity test; shares compounds with SENP7 inh; purified caspase-3, Z-DEVD-aminoluciferin luminescence, 60 min; inhibition, % at 12.5 µM; 6,200 compounds, 60% hits; AID 488918;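 active = mean inhibition above about 50%, limit read from the data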;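 note: plate controls were enzyme with DMSO for no effect and wells without caspase-3 for full effect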
Target sequence (P42574 28-227 limits assumed): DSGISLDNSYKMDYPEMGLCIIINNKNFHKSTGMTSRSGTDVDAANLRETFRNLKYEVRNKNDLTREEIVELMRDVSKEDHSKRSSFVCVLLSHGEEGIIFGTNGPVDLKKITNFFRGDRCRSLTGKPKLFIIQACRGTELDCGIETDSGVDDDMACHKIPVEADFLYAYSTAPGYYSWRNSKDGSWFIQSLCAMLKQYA
SENP luc ctr: counter-screen for SENP inhibitors: luminescence interference; inhibition, % at 12.5 µM; shares compounds with SENP7 inh; AID 488919; Pre-incubated SENP8/Z-RLRGG-aminoluciferin, luciferase luminescence interference; 6,200 compounds, 39% hits;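 active = mean inhibition above about 50% when retested at one dose, limit read from the data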;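 note: plate controls were DMSO wells with completed reaction for no effect and substrate without enzyme for full effect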
* = called active by the depositor; . = not tested or not shown.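 Rule for the calls, unless noted: active = mean inhibition above about 50% in the one-dose retest (limit read from the data); inactive = the rest.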

SMILES	SENP8 block-1	SENP8 block-2	Platelet DG rel	HSP90 refold inh	SENP6 inh	SENP7 inh	SENP8 conf	SENP6 confirm	SENP7 conf	Casp3 SENP sel	SENP luc ctr
Cc1cccc(C)c1NC(=O)C1(C)CN(S(C)(=O)=O)CC(=O)N1CCCN1CCOCC1 (stereo not given)	33	.	.	.	.	.	.	.	.	.	.
OCC1OC(n2cnc3c(NC4CCCCC4)ncnc32)C(O)C1O (stereo not given)	16	-5	42	-2	1	1	.	.	.	.	.
COc1ccccc1NC(=O)/C=C/c1ccc2c(c1)OCO2	2	65*	3	3	73*	68*	78*	75*	93*	73*	36
O=C(Nc1cccc([N+](=O)[O-])c1)c1cc2ccccc2cc1O	40	80*	-10	-3	87*	70*	14	37	44	79*	4
O=C(Nc1ccc(Cl)cn1)c1ccc(Oc2ccccc2)cc1	3	90*	14	-2	91*	91*	27	52*	58*	47	5
N/C(=N\OC(=O)c1ccc2c(c1)OCO2)c1cccc(Br)c1	-1	96*	3	-4	95*	98*	97*	98*	102*	97*	51*
CN(C)c1ccc(/C=N/NC(=O)c2ccco2)cc1	-290	27	17	5	65*	49	46	48	81*	83*	40
Cn1c(=O)c2c(nc(NCC3CCCO3)n2C)n(C)c1=O (stereo not given)	3	-2	-7	3	7	51*	4	6	12	8	3
N#Cc1cnc2sc3ccccc3n2c1=N	-179	93*	8	-2	94*	79*	95*	96*	100*	97*	94*
CCn1c(SCC(=O)NC2CCCC2)nnc1C(C)NC(=O)c1ccccc1Br (stereo not given)	15	-2	20	9	5	5	.	.	.	.	.
CC(=O)c1cccc(CN(C)CC2CCCN(CCc3ccccc3C)C2)c1 (stereo not given)	12	-1	-7	0	2	1	.	.	.	.	.
COc1ccc(NC(=O)CN2CCN(C(C)=O)CC2)cc1S(=O)(=O)N1CCOCC1	12	-6	.	.	-4	-6	.	.	.	.	.
O=C(Nc1ccc(Cl)c(Cl)c1)c1ccc2c(c1)OCO2	17	77*	3	4	80*	72*	19	77*	96*	65*	9
CCN(CC)c1ccc(NC(=O)Nc2ccccc2)cc1	12	64*	16	9	83*	65*	36	71*	88*	76*	52*
Cc1nc2sc3c(=O)[nH]nnc3c2c(C)c1Br	13	-3	-6	-3	-2	-11	.	.	.	.	.
Cc1sc(NC(=S)Nc2ccc(F)cc2)c(C(N)=O)c1C	-7	.	5	-2	.	.	.	.	.	.	.
Cc1ccc(NC2=C(NCCO)C(=O)c3ccccc3C2=O)cc1	-44	47	6	-2	70*	36	34	56*	22	16	2
CSc1ccc(S(=O)(=O)NCC(=O)OCC(=O)N(C)CC(=O)Nc2ccc(F)cc2)cc1[N+](=O)[O-]	18	.	.	.	.	.	.	.	.	.	.
O=C(OCCN1CCN(C2=NS(=O)(=O)c3ccccc32)CC1)c1ccccc1F	5	4	5	3	-2	6	.	.	.	.	.
CC(C)(C)c1ccccc1NC(=O)CN1C(=O)NC2(CCCCCC2)C1=O	12	3	.	.	13	8	.	.	.	.	.
COc1ccc(-c2cc3cc(OC)c(OC)cc3cn2)cc1	-340	33	.	.	-14	47	.	.	.	.	.
Cc1cc(C(=O)Nc2ccon2)c(C)o1	1	-10	6	1	-39	-9	.	.	.	.	.
